Assay outcomes deposited in PubChem BioAssay by The Scripps Research Institute Molecular Screening Center.
DAX1 inh-1: DAX1 (NR0B1) inhibition, primary screen. HEK293T StAR-luciferase reporter, SF-1/DAX-1 repression relief. inhibition, % at 6.8 µM. hit rate 1.1% among 370,000. AID 652010;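 active = inhibition above the mean over all tested compounds plus 3 SD, cut at about 3.6% in these data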;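 note: higher inhibition means more luminescence from relief of DAX-1 repression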
ssDAF12 agonist: activators of S. stercoralis DAF-12 nuclear receptor. HEK293 ssDAF-12/GRIP1 lit1-tk-luc reporter, luminescence; % of 3 µM dafachronic acid response. activation, % at 6.8 µM. hit rate 1% among 370,000;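 active = activation above the mean over all tested compounds plus 3 SD, cut at about 0.9% in these data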
DAX1 inh-2: inhibitors of human orphan nuclear receptor DAX1 (NR0B1). HEK293 Gal4-DAX1 luciferase reporter, luminescence. inhibition, % at 6.75 µM. hit rate 0.99% among 340,000;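 active = inhibition above the mean over all tested compounds plus 3 SD, cut at about 4.2% in these data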;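 note: inhibition shows as a rise in luminescence from relieved DAX1 repression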
Target sequence (P51843 207-470 limits assumed): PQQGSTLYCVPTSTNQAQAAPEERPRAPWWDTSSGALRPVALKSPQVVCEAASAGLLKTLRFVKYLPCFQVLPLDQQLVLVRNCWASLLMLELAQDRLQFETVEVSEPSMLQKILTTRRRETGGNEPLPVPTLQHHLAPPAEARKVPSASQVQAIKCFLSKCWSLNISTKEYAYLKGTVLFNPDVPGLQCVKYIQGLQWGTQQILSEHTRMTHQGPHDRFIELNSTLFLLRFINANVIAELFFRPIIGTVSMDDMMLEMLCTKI
hcDAF12 agonist: H. contortus DAF-12 activation, primary screen | AID 652067 | HEK293 hcDAF-12 lit1-tk-luc reporter, luminescence; 0% DMSO, 100% Δ7-dafachronic acid | activation, % at 6.8 µM | hit rate 1.4% among 370,000;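 active = activation above the mean of all tested compounds plus 3 SD, cut at about 5.5% in these data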
hgDAF12 agonist: agonists of H. glycines DAF-12 nuclear receptor; HEK293 GAL4-hgDAF12 UAS-luciferase reporter, agonist luminescence; normalized to butyrate control; activation, % at 6.8 µM; hit rate 1.8% among 370,000; AID 687014;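 active = activation above a cutoff set at the mean of all screened compounds plus 3 SD, cut at about 10% in these data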
DAX1 inh confirm: confirmation of human DAX1 (NR0B1) inhibitors. hit rate 87% among 2,400. inhibition, % at 6.8 µM. shares compounds with DAX1 inh-1. HEK293T StAR-promoter luciferase reporter, SF-1/DAX-1 repression;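 active = inhibition above the average of every tested compound plus 3 SD, cut at about 3.8% in these data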;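 note: active compounds raise luminescence by relieving repression of the StAR reporter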
SF1 AF2mut Luc: counter-screen for DAX1 inhibitors: nonselective inhibitors with SF-1 AF2 mutant | shares compounds with DAX1 inh-1 | HEK293 StAR-luciferase, luminescence | inhibition, % at 6.8 µM | hit rate 78% among 2,400 | AID 652136;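 active = inhibition above the mean of all tested compounds plus 3 SD, cut at about 3% in these data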
LXR ag: activates human LXR-beta, counter-screen for hcDAF-12 agonists; shares compounds with hcDAF12 agonist; HEK293 Gal4-LXR tk-luc reporter, luminescence, 24 h; normalized: DMSO 0%, positive control 100%; activation, % at 6.8 µM; 3,400 tested, under 10 active;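 active = mean percent activation of the reporter above a cutoff set as the average over tested compounds plus their standard deviation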
Target sequence (P55055 whole entry, looked up, the tested form may be a part): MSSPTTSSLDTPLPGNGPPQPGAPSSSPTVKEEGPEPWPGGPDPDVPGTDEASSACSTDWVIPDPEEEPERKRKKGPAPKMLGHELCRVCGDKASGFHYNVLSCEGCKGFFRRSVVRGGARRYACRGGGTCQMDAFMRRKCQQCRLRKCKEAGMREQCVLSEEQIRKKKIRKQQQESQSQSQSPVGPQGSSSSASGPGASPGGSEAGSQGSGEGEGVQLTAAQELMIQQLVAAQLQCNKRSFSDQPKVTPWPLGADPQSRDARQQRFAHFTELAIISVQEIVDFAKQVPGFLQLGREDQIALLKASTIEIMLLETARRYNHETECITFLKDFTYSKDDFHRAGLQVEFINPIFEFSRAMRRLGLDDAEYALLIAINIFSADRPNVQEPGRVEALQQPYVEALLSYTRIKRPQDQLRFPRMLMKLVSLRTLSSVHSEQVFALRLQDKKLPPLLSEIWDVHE
hcDAF12 ag: hcDAF-12 agonism, confirmation assay; shares compounds with hcDAF12 agonist; HEK293 hcDAF-12 lit1-tk-luc reporter, luminescence; % of Δ7-dafachronic acid response; activation, % at 6.8 µM; hit rate 61% among 3,400; AID 743032;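 active = mean activation across triplicate tests above the threshold derived from the earlier primary screen, cut at about 5.5% in these data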
hgDAF12 ag: confirmation of H. glycines DAF-12 agonists; shares compounds with hgDAF12 agonist; HEK293 GAL4-hgDAF12 luciferase reporter, agonist mode; percent of butyrate response; activation, % at 6.8 µM; hit rate 80% among 3,300; AID 743050;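 active = mean activation over triplicate wells above the hit cutoff derived from the earlier primary screen, cut at about 11% in these data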
LXR ag 2: counter-screen for DAF-12 agonists: agonists of human LXR-beta | shares compounds with hgDAF12 agonist | AID 743051 | 3,300 tested, under 10 active | HEK293 Gal4-LXR luciferase reporter, 24 h | activation, % at 6.8 µM;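 active = mean activation of the triplicate above a set limit carried over from the primary screen, none filed active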
Large screens that a line does not name were inactive (follow-up assays come after a bar, where shown). Sampled rows, rich in hits. Any-hit rate of the full collection: about 4.1%.

c1ccc(N=NC2=NN(c3ccccc3)CS2)cc1	DAX1 inh-1 6.5, ssDAF12 agonist 1.7, hcDAF12 agonist 15.8, hgDAF12 agonist 16.0 | DAX1 inh confirm 7.0 | SF1 AF2mut Luc 3.4 | LXR ag inactive | hcDAF12 ag 8.3 | hgDAF12 ag 11.7 | LXR ag 2 inactive
C/C(=N\NC1=NCCN1)c1ccc(Cl)cc1	none
O=C(C=NNc1ccccc1)c1ccccc1	DAX1 inh-1 7.3, ssDAF12 agonist 1.8, DAX1 inh-2 4.5, hcDAF12 agonist 12, hgDAF12 agonist 29 | DAX1 inh confirm 17 | SF1 AF2mut Luc 9.1 | LXR ag inactive | hcDAF12 ag 12 | hgDAF12 ag 24 | LXR ag 2 inactive
CC(C)(C)c1ccc(C(=O)Nc2ccccc2Cl)cc1	DAX1 inh-1 7.7, ssDAF12 agonist 1.5, DAX1 inh-2 5.0, hcDAF12 agonist 10, hgDAF12 agonist 32 | DAX1 inh confirm 16 | SF1 AF2mut Luc 6.5 | LXR ag inactive | hcDAF12 ag 9.4 | hgDAF12 ag 19 | LXR ag 2 inactive
COc1ccc(-c2nnc(SCc3c(F)cccc3F)n2N)cc1	DAX1 inh-1 7.5, hgDAF12 agonist 13.5 (no result: DAX1 inh-2) | DAX1 inh confirm 14.2 | SF1 AF2mut Luc 6.2 | hgDAF12 ag 15.1 | LXR ag 2 inactive
O=C(O)c1ccc(N/N=C/C=C/c2ccccc2)cc1	DAX1 inh-1 6.3, hgDAF12 agonist 15.3 | DAX1 inh confirm 10.8 | SF1 AF2mut Luc 5.8 | hgDAF12 ag 15.0 | LXR ag 2 inactive
O=C(Nc1ccc([N+](=O)[O-])cc1Cl)c1cccc([N+](=O)[O-])c1	none
Cc1ccc(C(=O)Nc2ncc([N+](=O)[O-])s2)cc1	none
CC1CCc2sc(C(=O)NCC3CCCO3)cc2C1 (stereo unspecified)	DAX1 inh-1 7.2, hgDAF12 agonist 15 | DAX1 inh confirm 9.9 | SF1 AF2mut Luc 6.5 | hgDAF12 ag 13 | LXR ag 2 inactive
OCc1cn(-c2ccccc2)nc1-c1cc2ccccc2o1	DAX1 inh-1 5.8, ssDAF12 agonist 1.1, DAX1 inh-2 4.7, hgDAF12 agonist 14 | DAX1 inh confirm 15 | SF1 AF2mut Luc 12 | hgDAF12 ag 15 | LXR ag 2 inactive
Oc1[nH]c2ccccc2c1C=Nc1ccc2c(c1)OCO2	DAX1 inh-1 6.6, DAX1 inh-2 5.1, hcDAF12 agonist 7.0, hgDAF12 agonist 17 | DAX1 inh confirm 16 | SF1 AF2mut Luc 8.2 | LXR ag inactive | hcDAF12 ag 6.8 | hgDAF12 ag 19 | LXR ag 2 inactive
COC(=O)[C@]12C[C@H](CC(=O)N3CCCC3)C(=O)N(Cc3ccc(Cl)cc3Cl)C1=C[C@H](COCc1ccccc1)O[C@@H]2C	none (no result: DAX1 inh-2)
C/C(=N\NC(=O)c1ccoc1C)c1cccnc1	DAX1 inh-1 5.5, hgDAF12 agonist 14.2 | DAX1 inh confirm inactive | SF1 AF2mut Luc inactive | hgDAF12 ag inactive | LXR ag 2 inactive
CC(=O)c1sc(NC(=O)c2ccccc2F)nc1C	DAX1 inh-1 5.4, hgDAF12 agonist 14 | DAX1 inh confirm 13 | SF1 AF2mut Luc 6.4 | hgDAF12 ag 14 | LXR ag 2 inactive
CCCC(=O)N1CCCC(c2cc(C(=O)Nc3ccc4c(c3)OCO4)no2)C1 (stereo unspecified)	DAX1 inh-1 4.7, hgDAF12 agonist 18.0 (no result: DAX1 inh-2) | DAX1 inh confirm 4.4 | SF1 AF2mut Luc inactive | hgDAF12 ag 12.7 | LXR ag 2 inactive
CCOC(=O)CSc1nc2ccc(C)cc2cc1C#N	DAX1 inh-1 5.6, hcDAF12 agonist 8.9, hgDAF12 agonist 14.3 | DAX1 inh confirm 13.1 | SF1 AF2mut Luc 10.0 | LXR ag inactive | hcDAF12 ag inactive | hgDAF12 ag 20.1 | LXR ag 2 inactive
COc1cccc(CNC(=O)[C@H]2CCCN2C(=O)[C@H]2CCCN2C(=O)c2ccc(F)c(F)c2)c1	none (no result: DAX1 inh-2)
O=C(Nc1cnn(C23CC4CC(CC(C4)C2)C3)c1)c1cnn2cccnc12	DAX1 inh-1 5.8, ssDAF12 agonist 1.2, hgDAF12 agonist 13.7 | DAX1 inh confirm 10.3 | SF1 AF2mut Luc 5.9 | hgDAF12 ag 14.8 | LXR ag 2 inactive
c1ccc(Cc2c(C3CCCCC3)nc3c4ccccc4ccn23)cc1	DAX1 inh-1 6.1, ssDAF12 agonist 2.1, hcDAF12 agonist 11, hgDAF12 agonist 18 (no result: DAX1 inh-2) | DAX1 inh confirm 6.1 | SF1 AF2mut Luc 4.0 | LXR ag inactive | hcDAF12 ag 8.0 | hgDAF12 ag 20 | LXR ag 2 inactive
COC(=O)[C@]12C[C@H](CC(=O)N3CCC(c4ccccc4)CC3)C(=O)N(Cc3cccc4ccccc34)C1=C[C@H](COCc1ccccc1)O[C@@H]2C	none (no result: DAX1 inh-2)
O=C(N/N=C/c1ccccc1[N+](=O)[O-])c1ccc2c(c1)OCCO2	DAX1 inh-1 5.6, hcDAF12 agonist 6.2, hgDAF12 agonist 24 | DAX1 inh confirm 11 | SF1 AF2mut Luc 4.8 | hgDAF12 ag 15 | LXR ag 2 inactive
O=C(Nc1ccccn1)C12CC3CC(CC(C3)C1)C2	none
CCCCCCCCN1C(=O)[C@@H](CC(=O)NCCCN2CCCC2=O)C[C@@]2(C(=O)OC)C1=C[C@H](C(C)C)O[C@@H]2C1CC1	none (no result: DAX1 inh-2)
CCOc1ccc(-c2nnc(SCC(=O)N3CCNC3=O)o2)cc1	DAX1 inh-1 6.2, hcDAF12 agonist 6.2, hgDAF12 agonist 13.9 | DAX1 inh confirm 11.9 | SF1 AF2mut Luc 5.3 | hgDAF12 ag 15.0 | LXR ag 2 inactive
COc1ccc(/C=N/N=C(\N)c2nonc2N)cc1	DAX1 inh-1 8.7, hcDAF12 agonist 12, hgDAF12 agonist 16 | DAX1 inh confirm 14 | SF1 AF2mut Luc 5.9 | LXR ag inactive | hcDAF12 ag 6.6 | hgDAF12 ag 16 | LXR ag 2 inactive
NC(=O)c1ccsc1NC(=O)c1coc2ccccc2c1=O	DAX1 inh-1 4.7, hgDAF12 agonist 13.7 | DAX1 inh confirm 11.8 | SF1 AF2mut Luc 3.7 | hgDAF12 ag 19.0 | LXR ag 2 inactive
Cc1ccc(-c2cccc(=O)o2)cc1	none (no result: DAX1 inh-2)
Oc1cccc(-c2nc3ccccc3s2)c1	DAX1 inh-1 5.3, ssDAF12 agonist 3.6, hcDAF12 agonist 21.3, hgDAF12 agonist 17.4 | DAX1 inh confirm 11.0 | SF1 AF2mut Luc 8.3 | LXR ag inactive | hcDAF12 ag 15.6 | hgDAF12 ag 23.8 | LXR ag 2 inactive
